Results reported in PubChem BioAssay (NCATS).
Inconclusive results are not listed. Activity calls are given as the source filed them. Calls follow the shape of the dose curve; as a rule, active = well fitted cell-killing curve with a large enough effect; inconclusive = small, poorly fitted or top-dose-only effect; inactive = flat fitted curve, though single readings scatter.

Experiments:
[1] = Cell Viability - LYMP2-009 (AID 968); also: nearly all actives have a fitted effect of over 55% in size; also: potency is read from the fitted curve at half-maximal effect
[2] = Cell Viability - LYMP2-011 (AID 969); also: nearly all actives have a fitted effect of over 60% in size; also: potency is read from the fitted curve at half-maximal effect
Procedure, shortened: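 2500 cells/well in complete medium, compound-treated 24 h at 37 C. Viability read as intracellular ATP by CellTiter-Glo luminescence after 30 min at room temperature. AC50 from Hill fits of qHTS concentration-response data.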

[3] = Cell Viability - LYMP2-013 (AID 970); also: nearly all actives have a fitted effect of over 55% in size; also: potency is read from the fitted curve at half-maximal effect
Procedure, shortened: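 Human lymphoblastoid LYMP2-013 cells, 2500/well, treated 24 h at 37 C in complete medium; viability as intracellular ATP by CellTiter-Glo luminescence after 30 min. AC50 from Hill fits of qHTS concentration-response.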

[4] = Cell Viability - LYMP2-015 (AID 971); also: nearly all actives have a fitted effect of over 55% in size; also: potency is read from the fitted curve at half-maximal effect
Procedure, shortened: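 LYMP2-015 human lymphoblastoid cells (2500/well) in complete medium, compound-treated 24 h at 37 C; viability read as cellular ATP by CellTiter-Glo luminescence after 30 min at room temperature. AC50 from Hill-equation fits of qHTS concentration-response data.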

[5] = Cell Viability - LYMP2-017 (AID 972); also: nearly all actives have a fitted effect of over 55% in size; also: potency is read from the fitted curve at half-maximal effect
Procedure, shortened: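 LYMP2-017 human lymphoblastoid cells (2500/well) settled 5 hr at 37 C, then exposed to compound 24 hr at 37 C in complete medium. Viability taken as intracellular ATP by CellTiter-Glo luminescence after 30 min at RT; AC50 from Hill fits.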

[6] = Cell Viability - LYMP2-019 (AID 973); also: nearly all actives have a fitted effect of over 55% in size; also: potency is read from the fitted curve at half-maximal effect
Procedure, shortened: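 Human lymphoblastoid LYMP2-019 cells (2500/well) preincubated 5 h at 37 C, then treated 24 h at 37 C in complete medium. Viability by CellTiter-Glo ATP luminescence after 30 min at room temperature; AC50 from Hill fits.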

[7] = Cell Viability - LYMP2-021 (AID 974); also: potency is read from the fitted curve at half-maximal effect
Procedure, shortened: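 Human lymphoblastoid LYMP2-021 cells, 2500/well in complete medium, treated 24 hours at 37 C. Intracellular ATP by CellTiter-Glo luminescence (30 min, RT); AC50 from Hill fits of concentration-response.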

[8] = Cell Viability - LYMP2-023 (AID 975)
Procedure, shortened: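 LYMP2-023 human lymphoblastoid cells, 2500/well, preincubated 5 hr at 37 C, then compound-treated 24 hr at 37 C in complete medium. CellTiter-Glo luminescence (ATP) after 30 min at room temperature; AC50 from Hill-equation fits; tetraoctylammonium bromide positive control.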

[9] = Cell Viability - LYMP2-025 (AID 976); also: series mostly up to about 92 µM
Procedure, shortened: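 Human lymphoblastoid LYMP2-025 cells, 2500/well, exposed 24 h at 37 C in complete medium in 1536-well qHTS. Viability as cellular ATP by CellTiter-Glo luminescence; AC50 from Hill fits of concentration-response data.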

[10] = Cell Viability - LYMP2-002 (AID 977);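 also: series mostly up to about 92 µM; compound exposure lasted 24 h at 37 °C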
Procedure, shortened: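 Cytotoxicity is scored as concentration-dependent loss of cellular ATP in a human lymphoblastoid line after 24 hr compound treatment at 37 C. AC50 is obtained by modelling concentration-response data with the Hill equation.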

[11] = Cell Viability - LYMP2-006 (AID 978); also: series mostly up to about 92 µM; nearly all actives have a fitted effect of over 60% in size
Procedure, shortened: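 qHTS, 1536-well; 2500 cells/well, 5 hr 37 C; cpd 24 hr 37 C; CellTiter-Glo 30 min RT; luminescence. Tetraoctylammonium bromide pos. ctrl. AC50 via Hill eqn.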

[12] = Cell Viability - LYMP2-007 (AID 979);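 also: cells exposed to compound for 24 h before reading; nearly all actives have a fitted effect of over 60% in size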; also: potency is read from the fitted curve at half-maximal effect
Procedure, shortened: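 Human lymphoblastoid LYMP2-007 cells (2500/well) preincubated 5 h at 37 C, then treated 24 h at 37 C in complete medium. Viability by CellTiter-Glo ATP luminescence after 30 min at room temperature; AC50 from Hill fits.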

[13] = Cell Viability - LYMP2-008 (AID 980); also: nearly all actives have a fitted effect of over 60% in size
Procedure, shortened: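 LYMP2-008 lymphoblastoid cells (2500/well) plated 5 h, then treated 24 h at 37 C in complete medium. Viability read as intracellular ATP by CellTiter-Glo luminescence after 30 min at room temperature; AC50 from Hill fits.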

[14] = Cell Viability - LYMP2-010 (AID 981); also: nearly all actives have a fitted effect of over 55% in size; also: potency is read from the fitted curve at half-maximal effect
Procedure, shortened: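 Human lymphoblastoid LYMP2-010 cells (2500/well) treated 24 h at 37 C in complete medium; viability read as intracellular ATP by CellTiter-Glo luminescence. AC50 from Hill fits of concentration-response data; tetraoctylammonium bromide positive control.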

[15] = Cell Viability - LYMP2-012 (AID 982); also: potency is read from the fitted curve at half-maximal effect
[16] = Cell Viability - LYMP2-014 (AID 983); also: series mostly up to about 92 µM; nearly all actives have a fitted effect of over 50% in size
Procedure, shortened: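 LYMP2-014 human lymphoblastoid cells, 2500/well, treated 24 h at 37 C in complete medium; viability by CellTiter-Glo ATP luminescence after 30 min at room temperature. AC50 from Hill fits of qHTS concentration-response; tetraoctylammonium bromide positive control.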

[17] = Cell Viability - LYMP2-016 (AID 984); also: nearly all actives have a fitted effect of over 55% in size
Procedure, shortened: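 qHTS, 1536-well: 2500 LYMP2-016 cells/well, 5 hr 37 C, compound added, 24 hr 37 C, CellTiter-Glo 30 min RT, luminescence. Tetraoctylammonium bromide positive control. AC50 via Hill fit.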

[18] = Cell Viability - LYMP2-018 (AID 985);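 also: compound exposure lasted 24 hr at 37 °C; nearly all actives have a fitted effect of over 50% in size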
Procedure, shortened: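 Human lymphoblastoid LYMP2-018 cells, 2500/well, settled 5 hr at 37 C then exposed to compound 24 hr at 37 C; intracellular ATP measured by CellTiter-Glo luminescence. AC50 from Hill-equation concentration-response fits.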

[19] = Cell Viability - LYMP2-020 (AID 986)
Procedure, shortened: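 Human lymphoblastoid LYMP2-020 cells (2500/well) preincubated 5 h at 37 C, then treated 24 h at 37 C. Viability measured as intracellular ATP by CellTiter-Glo luminescence after 30 min at room temperature; AC50 from Hill fits.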

[20] = Cell Viability - LYMP2-022 (AID 987); also: nearly all actives have a fitted effect of over 55% in size; also: potency is read from the fitted curve at half-maximal effect
Procedure, shortened: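 LYMP2-022 lymphoblastoid cells (2500/well, complete medium) were treated with compounds for 24 hours at 37 C; intracellular ATP was then read by CellTiter-Glo luminescence after 30 min at room temperature. AC50 values were derived from Hill-equation fits.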

Measured: Potency

O=C1CCO1
inactive: all assays above

C=CCN=C=S
inactive: all assays above

COC1=CC(=O)O[C@@H](/C=C/c2ccccc2)C1
inactive: all assays above

O=C1C=CC(=O)C=C1
inactive: [9] | [10] | [16] | [17]
active: [1] 50.1 µM | [2] 50.1 µM | [3] 39.8 µM | [4] 31.6 µM | [5] 50.1 µM | [6] 50.1 µM | [7] 31.6 µM | [12] 50.1 µM | [14] 39.8 µM | [15] 39.8 µM | [20] 39.8 µM

CCOC(=O)c1ccccc1C(=O)OCC
inactive: all assays above

COc1ccc2c(c1OC)C(=O)OC2C1c2cc3c(cc2CCN1C)OCO3 (centres undefined)
inactive: all assays above

[O]=[Cd]
inactive: all assays above

O=[N+]([O-])c1ccccc1
inactive: all assays above

O=CC=O
inactive: all assays above

ClC=C(Cl)Cl
inactive: all assays above

C[C@]12CCC(=O)C[C@@H]1CC[C@@H]1[C@@H]2CC[C@]2(C)[C@@H](O)CC[C@@H]12
not listed: [6]
inactive: all other assays above

Oc1cc(Cl)c(Cl)cc1Cl
inactive: all assays above
